Test results taken from PubChem BioAssay (NCI).
The panel holds about 83,000 compounds, 20% with a hit somewhere; the sample as a whole holds those more often.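 96-well plates, one dose, 48 hours. Percent growth reported; active if below 10.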 Calls of active or inactive are those of the source.

Key:
Assay in all cases: NCI-60 one-dose screen, 48 h (100 = growth as untreated, 0 = no growth, -100 = all killed)
Conditions in all cases: 10 µM unless noted
[1] = system: SR leukemia
[2] = system: RPMI-8226 leukemia
[3] = system: OVCAR-8 ovarian
[4] = system: OVCAR-5 ovarian
[5] = system: OVCAR-4 ovarian
[6] = system: SK-OV-3 ovarian
[7] = system: IGROV1 ovarian
[8] = system: OVCAR-3 ovarian
[9] = system: HS 578T breast
[10] = system: NCI/ADR-RES ovarian

Measured: growth

O=[N+]([O-])c1ccc2c(c1)Cc1ccccc1-2
inactive: [1] 91.4% | [2] 121% | [3] 98.9% | [4] 91.3% | [5] 97.3% | [6] 112% | [7] 94.7% | [8] 103%

O=C(c1ccccc1)N(CCCl)C(=O)N(CCCl)C(=O)c1ccccc1
inactive: [1] 94.4% | [2] 101% | [3] 98.5% | [4] 91% | [5] 105% | [6] 104% | [7] 103% | [8] 107% | [9] 110%

O=C(NNc1ccccc1)OCc1ccccc1
inactive: [1] 47.1% | [2] 64.2% | [3] 61.4% | [4] 53.1% | [5] 112% | [6] 105% | [7] 58.7% | [8] 91.4% | [9] 91.8% | [10] 55.2%

COc1cc(OC)c(/C=C/c2c3ccccc3cc[n+]2C)c(OC)c1
active: [1] -18.2% | [2] 6.51% | [3] 5.21% | [8] 5.9%
inactive: [4] 56.5% | [5] 24.9% | [6] 35% | [7] 13.2% | [9] 46.3%

CCCCCCCCCCCC1N=C(N)N=C(N)N1c1cccc(Br)c1 (stereo not given)
active: [1] -29.2% | [2] -40% | [3] -14.6% | [4] -32.8% | [7] -30.2% | [8] -28.6%
inactive: [5] 55.4% | [6] 32.6% | [9] 18.9%

Cc1cc(Br)c2nsnc2c1[N+](=O)[O-]
inactive: [1] 19.2% | [2] 23.9% | [3] 52.8% | [4] 72.8% | [5] 47.7% | [6] 91.3% | [7] 27.4% | [8] 57% | [9] 47% | [10] 50.5%

N#CC(I)CS(=O)(=O)c1ccccc1 (stereo not given)
inactive: [1] 109% | [2] 101% | [3] 91.5% | [4] 106% | [5] 95.4% | [6] 102% | [7] 69.3% | [8] 76.4% | [9] 114% | [10] 97.4%

CN(C)CCN(C)CC(C)(C)C(=O)/C=C/c1ccc(Cl)c(Cl)c1
active: [1] -25.9% [100 µM] | [2] -30.6% [100 µM] | [3] -86.5% [100 µM] | [4] -93.4% [100 µM] | [5] -98.5% [100 µM] | [6] -97.7% [100 µM] | [7] -92.2% [100 µM] | [8] -98.4% [100 µM] | [9] -39.5% [100 µM] | [10] -47.2% [100 µM]

Cc1nc(Sc2nc3ccc([N+](=O)[O-])cc3s2)sc1C
active: [1] -13.2% | [2] 2.79% | [8] -2.8%
inactive: [3] 19.5% | [4] 34.8% | [5] 36.4% | [6] 39.4% | [7] 32% | [9] 50% | [10] 16.7%

O=S(=O)(O)c1cnccn1
inactive: [1] 110% | [2] 104% | [3] 107% | [4] 96.6% | [5] 113% | [6] 89.6% | [7] 105% | [8] 103% | [9] 112% | [10] 102%

CCC[CH2][Sn]1([CH2]CCC)[O]C2C(CO)OC(n3ccc(N)nc3=O)C2[O]1 (stereo not given)
inactive: [6] 28.2% | [10] 24.8%
active: [1] -30.5% | [2] -28.7% | [3] -44.7% | [4] -41.9% | [5] -53% | [7] -23% | [8] -90.8% | [9] -12.4%

C(=N\Nc1ccc2ccccc2n1)/c1ccccn1
inactive: [2] 25.1% | [3] 18.5% | [4] 47.4% | [5] 22.2% | [6] 26.1% | [8] 44.7% | [9] 38.4% | [10] 18.6%
active: [1] 6.86% | [7] 2.7%

CC1(C)OCC(COC(c2ccccc2)(c2ccccc2)c2ccccc2)O1 (stereo not given)
inactive: [1] 93.6% | [2] 105% | [3] 98.4% | [4] 98.1% | [5] 96% | [6] 112% | [7] 108% | [8] 102% | [9] 103% | [10] 103%

CCOc1ccc(Nc2nc3c(s2)C(=O)c2ccccc2C3=O)cc1
inactive: [1] 46.6% | [2] 51% | [3] 68.4% | [4] 112% | [5] 65.5% | [6] 103% | [7] 82.2% | [8] 53.9% | [9] 96.8% | [10] 75.2%

COC(=O)[C@]1(C)CCC[C@]2(C)c3ccc(C(C)C)cc3C(=O)[C@@H](Br)[C@@H]12
inactive: [1] 65.6% | [2] 81.1% | [3] 77.9% | [4] 113% | [5] 82.3% | [6] 96.9% | [7] 111% | [8] 95.4% | [9] 98% | [10] 96.7%

c1ccc(-c2cc3cc4ccccc4cn3c2)cc1
inactive: [1] 67.4% | [2] 66.4% | [3] 85.4% | [4] 112% | [5] 76.4% | [6] 92.2% | [7] 79.7% | [8] 88.9% | [9] 88.2% | [10] 91.7%

S=C1SCN(Cc2cccs2)CN1Cc1cccs1
inactive: [1] 59.3% | [2] 58% | [3] 104% | [4] 98.8% | [5] 94.4% | [6] 108% | [7] 106% | [8] 111% | [9] 91.1% | [10] 108%

COC(=O)Nc1nc2ccc(C3(c4ccc(F)cc4)OCCO3)cc2[nH]1
active: [8] 4.74%
inactive: [1] 25.2% | [2] 10.4% | [3] 21.1% | [4] 47.5% | [5] 68.4% | [6] 22% | [7] 29.8% | [9] 37.7% | [10] 24.2%

CCCCCCCCCCCCCCCCSC(=NCC)NCC
inactive: [4] 44.5% | [6] 72.1% | [9] 66.1% | [10] 25.4%
active: [1] -43.3% | [2] -43.3% | [3] -15.4% | [5] 2% | [7] -89.3% | [8] -18.1%

Oc1ccc2c(c1)CCc1ccccc1-2
inactive: [1] 104% | [2] 105% | [3] 106% | [4] 92.4% | [5] 90.9% | [6] 105% | [7] 116% | [8] 112% | [9] 96.8% | [10] 114%

COc1ccc2c(c1)c(CC(=O)O)c(C)n2C(=O)c1ccc(Cl)cc1
inactive: [1] 106% | [2] 83.8% | [3] 104% | [4] 105% | [5] 102% | [6] 119% | [7] 99% | [8] 125% | [9] 97.8% | [10] 98%

CCCCCCCCCCCC1=NCCCN1CCCC
inactive: [1] 57.6% | [2] 93.4% | [3] 101% | [4] 93.4% | [5] 101% | [6] 102% | [7] 105% | [8] 104% | [9] 112% | [10] 96.8%

O=C(Cc1ccccc1)C(F)(F)F
inactive: [1] 94.7% | [2] 106% | [3] 103% | [4] 99.5% | [5] 106% | [6] 101% | [7] 101% | [8] 101% | [9] 111% | [10] 104%

CC[n+]1ccc(Nc2ccc(NC(=O)c3ccc(Nc4cc[n+](CC)c5ccc([N+](=O)[O-])cc45)cc3)cc2)cc1
inactive: [1] 75.7% | [2] 41.9% | [3] 79% | [4] 107% | [5] 56.8% | [6] 84.5% | [7] 115% | [8] 91.8% | [9] 97% | [10] 106%

Nc1ccc(C(=O)/C=C/c2ccccc2)cc1
inactive: [1] 46.9% | [2] 43% | [3] 102% | [4] 113% | [5] 105% | [6] 110% | [7] 90.4% | [8] 75.2% | [9] 106% | [10] 101%

CC(=O)c1ccc2c(c1)CCc1ccccc1-2
inactive: [1] 103% | [2] 108% | [3] 109% | [4] 88.9% | [5] 98.8% | [6] 101% | [7] 119% | [8] 125% | [9] 103% | [10] 119%

O=C1C=C(Cl)C(=O)c2ccccc21
inactive: [1] 94.7% | [2] 84.7% | [3] 91.6% | [4] 113% | [5] 92.5% | [6] 94.7% | [7] 92.3% | [8] 89.8% | [9] 111% | [10] 102%

Cc1ccccc1NC(=O)Cc1csc2[n+]1C(=O)/C(=C/c1ccc([N+](=O)[O-])cc1)S2
inactive: [1] 79.7% | [2] 91.2% | [3] 97.9% | [4] 98.4% | [5] 83.6% | [6] 90.1% | [7] 103% | [8] 97.8% | [9] 98.6% | [10] 100%

S=C=Nc1ccc(N2CCOCC2)cc1
inactive: [1] 71.2% | [2] 87.8% | [3] 102% | [4] 97.6% | [5] 106% | [6] 93% | [7] 96.9% | [8] 109% | [9] 99.3% | [10] 101%
